Shiga toxin inh = Shiga toxin inhibition | inhibition, % at 38.7 µM | hit rate 9.2% among 290,000 | Vero cells, Shiga toxin protein synthesis inhibition reporter; in the data active = inhibition mostly above about 28%, no sharp cut-off; inactive = mostly below about 43%; also: 0% is about no effect
FMDV inh = antivirals against foot and mouth disease virus | FMDV antiviral cell-based qHTS | Potency, µM (top dose mostly 57.9 µM), without a hit: at the top dose activity change, negative = inhibition, usual class: inhibitors | hit rate 1.2% among 410,000 | AID 1159524; calls by dose curve; tested in HEK293T cells; also: read-out not given here; potency is read from the fitted curve at half-maximal effect; % is scaled to controls: 0 for no effect and ±100 for the full control effect; nearly all actives have a fitted effect of over 45% in size
Cycloheximide cs = counter-screen hit for Shiga toxin inhibitors, cycloheximide; cell reporter, cycloheximide protein synthesis inhibition counterscreen; hit rate 12% among 300,000; AID 2314; max response, %; in the data active = max response mostly above about 13%, no sharp cut-off; inactive = mostly below about 14%; also: read at 38.3 µM for the half of the compounds with a filed dose; 0% is about no effect
HCV inhibitor = blocks hepatitis C virus; Huh7.5.1 HCVcc-Cre infection, luciferase reporter, 44 h; Potency, µM (series often up to 41.8 µM), inactives show top-dose activity change, negative = inhibition, actives largely listed as inhibitors; hit rate 3.4% among 340,000; AID 651820; active = well fitted inhibition curve with a large enough effect; inconclusive = small, poorly fitted or top-dose-only effect, or another doubt; inactive = no such curve, though single readings can be large or run the other way; also: potency is read from the fitted curve at half-maximal effect; % is scaled to controls: 0 for no effect and ±100 for the full control effect
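Whole-lifecycle infectious HCVcc-Cre system; cells 1,000/well, compound then virus (~0.5 moi) added 4 h after plating, 44 h culture. Luciferase read 15 sec following 15 min substrate incubation, room temp.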
MARV entry inh = blocks Marburg virus binding to or entry into cells; Marburg virus pseudotyped entry inhibition, cell reporter; AID 540276; Potency, µM (highest dose often 37.8 µM), for inactives: top-dose activity change, negative = inhibition, hits mostly inhibitors; hit rate 1.8% among 300,000; calls by dose curve; tested in HEK293 cells; also: potency is read from the fitted curve at half-maximal effect; % is scaled to controls: 0 for no effect and ±100 for the full control effect
LASV entry inh = Lassa virus entry inhibition; Lassa virus pseudotype entry inhibition, cell reporter; Potency, µM (highest dose often 37.9 µM), without a hit: at the top dose activity change, negative = inhibition, most hits filed as inhibitors; hit rate 1.2% among 300,000; AID 540256; calls by dose curve; tested in HEK293 cells; also: potency is read from the fitted curve at half-maximal effect; % is scaled to controls: 0 for no effect and ±100 for the full control effect; nearly all actives have a fitted effect of over 50% in size
* hit, by the source's call; ? = inconclusive; . = not tested or not shown; [ ] = another dose, or the depositor's remark. Sampled rows, rich in hits. Any-hit rate of the full collection: about 13%.

SMILES | Shiga toxin inh | FMDV inh | Cycloheximide cs | HCV inhibitor | MARV entry inh | LASV entry inh
CC(c1ccon1)N(C)C(=O)CCc1nnc(C2(c3ccc(Cl)cc3)CCC2)o1 (stereo not drawn) | 48* | 50% | 21* | 4% | . | .
CCOC(=O)c1c(-c2ccc(OC)cc2)oc2ccc(O)cc12 | 6 | -14% | -2 | ? | ? | -28%
Cc1cc(C)cc(C(=O)Nc2ccc(-c3cn4cccnc4n3)cc2)c1 | . | -29% | . | . | -1%[46.1 µM] | -14%[46.1 µM]
O=C(O)c1ccc(Nc2cccc(F)c2)c([N+](=O)[O-])c1 | -7 | -3% | 13 | 19% | ? | 32%
Cc1cccc(C(=O)NCC2CCCO2)c1 (stereo not drawn) | 30 | 13% | 11 | 9% | ? | 26%
c1ccc(Cc2nc3ccccc3s2)cc1 | . | 21% | . | 23% | -3%[46.1 µM] | 8%[46.1 µM]
Cn1c(=O)c2c(SCC(=O)NCc3ccco3)nc(CC(C)(C)C)nc2n(C)c1=O | 2 | -14% | -3 | ? | 0% | .
CCC(=O)Nc1nc2c(OC)ccc(C)c2s1 | -8 | -13% | -3 | ? | . | .
Cc1cccc(N2C(=O)CSC23C(=O)N(CC(=O)Nc2cccc(Cl)c2)c2ccccc23)c1 (stereo not drawn) | . | -25% | . | . | . | ?
CCOc1ccccc1N(CC(=O)O)S(=O)(=O)c1ccccc1 | -9 | -2% | -1 | 8% | 16% | 16%
COc1ccc(-n2c(C)c(C)c3c(NCCO)ncnc32)cc1 | 59* | 42% | 33* | 3% | ? | ?
CCC(C)NC(=O)CO/N=C/c1ccc(C(=O)OC)cc1 (stereo not drawn) | -3 | -17% | 23 | 17% | ? | -2%
NC(=O)[C@@H]1CCCN1Cc1nc(-c2cccs2)no1 | -14 | 3% | -3 | 17% | 6% | 18%
S=C(NNc1ccc2ccccc2c1)NC1CCCCC1 | 61* | 41% | 49* | -13% | ? | 19%
N#Cc1ccc(NC(=O)COC(=O)C2=COCCO2)cc1 | -3 | 12% | 28 | -7% | -2% | 15%
O=[N+]([O-])c1cccc(N/N=C/c2cccc(O)c2O)c1 | 85* | 26% | 40* | ? | ? | -15%
O=C(N/N=C/c1ccc(OC(=O)c2cccs2)cc1)c1cccc(F)c1 | 31 | 53% | 47* | 8% | -33% | 11%
COc1ccc(OC)c(S(=O)(=O)NCc2ccccn2)c1 | -11 | 58% | -1 | 8% | . | .
CCN1Cc2ccccc2-c2ccccc2S1(=O)=O | . | 0% | . | 0% | 1% | .
CC(=O)Nc1cccc(Oc2nc(-c3ccccn3)nc3ccccc23)c1 | 36 | ? | 15* | ? | ? | 3%
Cc1nc2scc(C)n2c(=O)c1S(=O)(=O)N1CCN(c2ccccn2)CC1 | -5 | 0% | 1 | 15% | -1%[46.1 µM] | -2%
CCN(CC(=O)Nc1ccccc1C(F)(F)F)C(=O)c1cc(S(=O)(=O)N2CCCCCC2)ccc1OC | . | ? | . | -22% | -11% | -3%
C[C@@H]1CN([C@H](C)CO)S(=O)(=O)c2ccc(Br)cc2O[C@@H]1CN(C)C(=O)CN1CCOCC1 | . | 46% | . | . | . | .
CC1=C([N+](=O)[O-])C(c2ccc(O)c(O)c2)NC(=O)N1 (stereo not drawn) | 2 | -11% | -7 | 17% | 29%[46.1 µM] | -6%[46.1 µM]
O=C(COC(=O)c1cc([N+](=O)[O-])ccc1NCCO)Nc1ccc2c(c1)OCO2 | 14 | ? | 6 | 11µM* | ? | -28%
SMILES | Shiga toxin inh | FMDV inh | Cycloheximide cs | HCV inhibitor | MARV entry inh | LASV entry inh
COc1cc(Cl)c(C)cc1NC(=O)c1ccc(NS(=O)(=O)c2ccc(F)c(F)c2)cc1 | -9 | -28% | 5 | -12% | 3%[46.1 µM] | 12%
O=C(CSc1nc(O)c(Cc2ccccc2)c(=O)[nH]1)N1CCOCC1 | -4 | -4% | -2 | -5% | . | .
CCOc1ccc(/C=C/C(O)=C2/C(=O)NC3(C)CC2c2ccccc2O3)cc1OC (stereo not drawn) | -14 | ? | -14 | ? | ? | ?
O=C(COC(=O)c1c(F)cccc1Cl)NC(=O)Nc1ccc2c(c1)OCCO2 | . | 23% | . | -4% | . | .
COc1cc(/C=N/NC(=O)c2cc(-c3ccccc3Cl)nc3ccccc23)cc(OC)c1O | . | 1% | . | -12% | -5%[46.1 µM] | ?
CN(C)CCN(C(=O)c1cccc2ccccc12)c1nc2cc3c(cc2s1)OCO3 | 25 | -17% | 12 | 10µM* | ? | 20%[46.1 µM]
CCOC(=O)CCSc1nc(C)c2cc(OC)ccc2n1 | 80* | . | 51* | -20% | ? | -1%
O=C(Nc1ccc(Cl)c(-c2nc3ccccc3[nH]2)c1)c1ccc2c(c1)OCO2 | -40 | 11% | 20* | ? | ? | ?
O=C(COC(=O)c1ccc(-c2ccc([N+](=O)[O-])cc2)o1)NC(=O)NC12CC3CC(CC(C3)C1)C2 | -4 | -11% | -4 | -11% | 24% | -11%
COc1ccccc1N1CCN(/N=C\c2cccnc2)CC1 | -1 | 3% | -3 | -30% | ? | 27%[46.1 µM]
COc1ccc(N2CCN(CCCNC(=O)c3cc(Nc4ccc(OC)cc4OC)nc4ccccc34)CC2)cc1 | . | 22µM* | . | . | . | ?
CC(C)Oc1ccc(CCN)cc1Cl | -8 | -13% | -2 | 6% | ? | -15%
O=C(Nc1ccccc1)OCc1cncs1 | 32* | 20% | 22 | 4% | ? | 1%[46.1 µM]
NC(=O)c1sc2nc3c(cc2c1N)CCCCCC3 | 52* | 29% | 31* | 3% | 16%[46.1 µM] | 9%
N/C(=N\OC(=O)COc1ccc(Cl)cc1Br)c1cccnc1 | 113* | 52% | 31* | -14% | -17%[46.1 µM] | 7%
CCCCN=C(C)c1c(O)c2ccccc2oc1=O | 65 | 10% | 32* | -5% | ? | 0%
CCC(=O)N1CCc2cc(Br)cc(S(=O)(=O)NCCN3CCCCC3CC)c21 (stereo not drawn) | -7 | 39% | 1 | 2.5µM* | ? | 15%
CC1(C)CNC(=O)CC(C)(C)N1O | -2 | 11% | -3 | 18% | 5% | 4%
CCCCCCCCn1cnc2c(N)c(C)c(C)cc21 | -12 | -28% | -4 | 1.6µM* | ? | ?
Fc1ccc(Nc2nc(-c3ccncc3)nc3ccccc23)cc1 | -10 | -14% | -2 | ? | ? | ?
C/C(=N\NC(=S)NC(C)C)c1cccc([N+](=O)[O-])c1 | -1 | 2% | -1 | 1% | 12% | -2%
CCN(CC)S(=O)(=O)c1cccc(C(=O)N[C@H](C(=O)OCC(N)=O)C(C)C)c1 | -13 | 20% | -2 | 6% | -5% | 2%
O=C(Nc1cccc(F)c1)N1CCC(n2c(=O)[nH]c3ccccc32)CC1 | 32 | ? | 1 | -17% | -3%[46.1 µM] | -7%
CC(=O)OCCN(CCCn1c(-c2ccncc2)nc2ccccc21)c1nc(CN2CCCCC2)cs1 | -6 | -10% | 1 | 2.5µM* | . | .
Cc1cccc(-c2nc3scc(CCNS(=O)(=O)c4c(C)noc4C)n3n2)c1 | . | 12% | . | . | . | 2%[46.1 µM]
CC(C)C[C@H](N)CSSC[C@@H](N)CC(C)C | . | . | . | . | 1.3µM* | .
